Source: PubChem BioAssay
In the library only some 7.2% were active in any assay of this set; here they are far more common.
Efflux pump mplx: blocks antifungal efflux pumps in multiplex yeast assay | S. cerevisiae Candida pump triplex, Nile Red efflux | inhibition, % at 10 µM | hit rate 0.44% among 330,000;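 active means plate passing quality check with inhibition over a set limit, or well fluorescence over plate mean plus 4 SD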;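 further: Nile Red retained in pooled yeast measured as flow cytometry median fluorescence; higher means more Nile Red kept so more efflux inhibition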
Mot1-301 SUMO: blocks SUMOylation pathway, rescuing yeast Mot1-301 growth | S. cerevisiae Mot1-301 growth rescue, ATP luminescence, 38.5C; percent above DMSO median, 100 means doubled | growth rescue, % at 18.8 µM | hit rate 1% among 320,000 | AID 2716;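 active means every valid replicate shows activation above 250% relative to neutral control wells; inactive means the rest, any valid replicate at or below 250%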
VLA-4 inh: inhibition in a human VLA-4 binding assay | P13612 | VLA-4 expressing cells, ligand binding flow cytometry | inhibition, % (about 7 µM as worked out from the volumes in the protocol) | hit rate 0.2% among 330,000 | AID 2557; in the data active means inhibition above about 50%
ALR inh: inhibitors of human sulfhydryl oxidase ALR; P55789; purified ALR, DTT oxidation, H2O2 HRP-luminol luminescence; inhibition, % (concentration not given with the values); hit rate 3.8% among 290,000; AID 485317;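 active means mean replicate inhibition above about 79%, with every replicate also reaching it, limit read from the data; inconclusive means only one of the two criteria met; inactive means mean below limit and not every replicate reaching it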
A1 inh: inhibitors of the anti-apoptotic protein A1, read as caspase activation; hit rate 0.066% among 330,000; MEF A1-2A-BIM cells, Caspase-Glo 3/7 luminescence, 3 h; percent of clofoctol response, vehicle zero; caspase activation, % (test concentration not listed);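 active means over half of replicate activation scores above 10%, or exactly half above 10 with the replicate mean above 10; inconclusive means replicate mean below 10 yet half the replicates above 10; inactive means over half of replicates below 10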
AHR activator: activators of human aryl hydrocarbon receptor; AHR-responsive luciferase reporter cells, luminescence; activation, % at 5 µM; hit rate 2.5% among 320,000; in the data active means activation above about 47%
Numbers stand for hits; n = inactive; u = inconclusive; x = not tested or not shown; + = active, no number.

SMILES	Efflux pump mplx	Mot1-301 SUMO	VLA-4 inh	ALR inh	A1 inh	AHR activator
COc1ccc(CN(CC(=O)NCC2CCCO2)C(=O)CNS(=O)(=O)c2ccc(C)cc2)cc1 (stereo not given)	n	n	n	n	n	n
CC(=O)c1ccc(S(=O)(=O)N2CCNC(=O)C2)cc1	n	n	n	97	n	n
CC(C)CCOC(=O)/C(=C/c1ccco1)NC(=O)/C=C/c1ccccc1	n	n	n	90.3	n	n
Cc1cc(C(=O)CCl)c(C)n1Cc1ccco1	n	n	n	97	n	n
C/C(CC(=O)Nc1ccc(Cl)cc1Cl)=N\NC(=O)c1ccco1	n	n	n	n	n	n
CCCn1c(N)c(C(=O)CSc2nc3ccccc3n2CCC#N)c(=O)n(C)c1=O	n	n	n	n	n	53
CCc1nc(C(N)=O)c2[nH]c(=O)n(-c3ccccc3F)c2n1	n	n	n	x	n	n
CC(CCC(C)C(C)(C)C)[C@@H]1CC[C@H]2C3C[C@H](OS(O)(=S)=S)[C@H]4C[C@H](OS(O)(=S)=S)[C@@H](OS(O)(=S)=S)C[C@]4(C)[C@H]3CC[C@]12C (stereo not given in full) (tested in a mixture with another compound)	2.1	+	n	98.1	n	n
COc1ccc(CCC(C)Nc2ccc(F)c(F)c2)cc1 (stereo not given)	n	n	n	n	n	n
CCOC(=O)CSc1nnc(NCC(=O)OC)c(=O)[nH]1	n	n	n	100.1	n	n
O=C(NC1CCCCC1)C(c1ccc(F)cc1)N(Cc1ccco1)C(=O)c1csnn1 (stereo not given)	n	n	n	n	n	n
Cc1nc(SCc2ccccc2C#N)n[nH]1	n	n	n	n	n	n
Cc1nc2nc(-c3ccc(Cl)cc3)nn2c(C)c1Cl	n	n	n	n	n	53
O=C(O)CN1C(=O)/C(=C\c2cccc(OCc3ccc(F)cc3)c2)SC1=S	n	n	n	n	n	x
Cc1ccc2c(c1)c1nnc(SCC(=O)Nc3cccc(Cl)c3C)nc1n2CC(=O)O	n	n	n	n	n	n
Cc1[nH]n(-c2ccccc2)c(=O)c1C(C[N+](=O)[O-])c1ccccc1Cl (stereo not given)	n	n	n	n	n	68
Cc1ccc(OCc2nnc(SCC(=O)N3C(C)CCCC3C)o2)cc1 (stereo not given)	n	n	n	n	n	n
CC(CN1CCCC1)OC(=O)c1ccccc1Cl (stereo not given)	n	n	n	n	n	n
CC1=C(C)CC2(SC1)C(=O)N(c1ccccc1)N=C2N (stereo not given)	n	n	n	93.9	n	n
COc1ccc(C)cc1S(=O)(=O)N1c2ccccc2CC1C (stereo not given)	n	n	n	n	n	n
O=C(CN1CCN(c2ccccc2)CC1)Nc1ccccc1Cl	n	n	n	97.8	n	n
CCn1ncc(C2=NOC(C(=O)NCc3ccccc3)C2)c1C (stereo not given)	n	n	n	n	n	n
CC(C)[C@H](NC(=O)c1ccccc1Cl)C(=O)Nc1ccc(S(=O)(=O)Nc2nccs2)cc1	n	n	n	n	n	n
Cc1nnc2n(c1=O)N=C(c1ccc(Cl)cc1)CS2	n	n	n	99.2	n	79.0
C/C(=N\O)c1noc(C)c1C(=O)Nc1nccs1	n	n	n	n	n	50
SMILES	Efflux pump mplx	Mot1-301 SUMO	VLA-4 inh	ALR inh	A1 inh	AHR activator
CC(C)(C)C(=O)/C(=C\c1ccc([N+](=O)[O-])cc1)n1cncn1	n	329.8	n	n	u	n
COc1ccccc1NC(=O)c1cc2ccccc2o1	n	n	n	n	n	74
COc1ccc(C2NC(=S)N3C(c4ccc(OC)cc4)NC(=S)N23)cc1 (stereo not given)	n	n	n	x	n	n
COC(=O)c1ccc(COc2ccc(/C=N/O)cc2)o1	n	x	n	98	n	n
COC(=O)c1sc(N2C(=O)C(=O)/C(=C(/O)c3ccccc3)C2c2ccco2)nc1C (stereo not given)	n	n	n	90.5	n	n
Cc1cccc(-n2c(=O)[nH]c3c(C(N)=O)nc(CC(C)C)nc32)c1	n	n	n	n	n	n
Cc1nc(N)sc1C(=O)N/N=C/c1c[nH]c2ccccc12	n	n	n	91	n	n
C=CCn1c(CCSCc2ccccc2)n[nH]c1=S	n	n	n	94.4	n	n
O=c1nc2n(c3sc4c(c13)CCCC4)C(CBr)CS2 (stereo not given)	n	n	n	86	n	n
O=C(CCCn1c(=S)[nH]c2ccc(Br)cc2c1=O)N1CCN(c2ccccn2)CC1	n	n	n	92	u	n
CC(=O)Nc1sc(NC(=O)c2ccccc2)nc1-c1cccs1	n	n	n	98	n	n
O=C(O)CCNc1cc(N2CCN(C(=O)c3ccco3)CC2)c2noc3c2c1C(=O)c1ccccc1-3	n	n	n	n	n	57
O=C(C1=NN(c2ccccc2)C(=O)CC1)N1CCc2ccccc2C1	n	n	n	n	n	n
Clc1ccccc1-c1nnc2sc(-c3ccc4c(c3)OCO4)nn12	n	n	n	n	n	56
Cc1nnc(NC(=O)CSc2nnc(CC(=O)Nc3ccccc3C)n2C)s1	n	n	n	n	n	n
O=C(O)c1ccc(S(=O)(=O)Nc2cccc(CP(=O)(c3ccccc3)c3ccccc3)c2)cc1	n	n	n	n	n	n
COc1ccc(Nc2nc(N)nc(CSCCO)n2)cc1	n	n	n	n	n	n
Cc1ccc(CN2CCN(c3cccc4[nH]ccc34)CC2)cc1	n	n	n	99.0	n	n
CN(C)c1ccc(CC(=O)c2nc3ccccc3s2)cc1	n	n	n	n	n	n
O=C(NC1CCCC1)C(c1cccnc1)N(C(=O)c1csnn1)c1ccccc1 (stereo not given)	n	n	n	n	n	n
Cc1ccccc1OCc1nnc(SCC(=O)Nc2ccc3nc(SCC(=O)Nc4ccccc4)sc3c2)n1C	n	x	n	x	n	n
Cc1ccc(C(=O)NC(=S)NNS(=O)(=O)c2ccc(C)cc2)cc1	n	n	n	97.2	n	n
OC1CCCC1	n	n	n	n	n	n
CC(=O)Nc1ccc(S(=O)(=O)/N=C2/NC(=O)/C(=C\c3ccco3)S2)cc1	n	n	n	99	n	n
CC(Nc1nc(-c2ccc3c(c2)NC(=O)CO3)cs1)c1ccccc1 (stereo not given)	n	n	n	98	n	n
O=C(CCc1cnccn1)NC1CCCc2c1cnn2-c1ccc(F)cc1F (stereo not given)	n	n	n	n	n	n
CC(C)c1ccc(CN2CC(C(=O)O)CC2=O)cc1 (stereo not given)	n	n	n	n	n	n
O=C1CN(c2nc(-c3ccccc3)c3ccccc3n2)c2ccccc2N1	n	n	n	n	n	61.1
CCc1ccc2c(CN3CCc4cc(OC)c(OC)cc4C3)cc(=O)oc2c1	n	n	n	n	n	74
CN1CCCCc2c1nc1ccccc1c2N (tested in a mixture with another compound)	n	n	n	n	n	n
